Experimental data reported in PubChem BioAssay AID1159580 (chemical genetic matrix, 2015).
Where “and” joins values, the source holds several entries; their conditions need not be identical. Equal entries are not always repeated. The campaign covered roughly 5,500 compounds. About 2,000 (36%) were called active. About 18% were inconclusive and are not listed. Rule as the data show it: active = normalized growth mostly below about 0.91 (no sharp cut-off); inconclusive = no clear call, values can overlap the other calls; inactive = mostly above about 0.92. Some of the results follow.

Assay: chemical genetic growth profiling, strain panel (AID 1159580);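 also: tested at 20 µM; growth read once vehicle control cultures reached saturation at 30 °C; 1 = growth at the plate median or of vehicle wells; lower values mean less growth of the strain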
Conditions: S. cerevisiae deletion strains, growth OD

Measured: normalized growth

CC1(C)C2CC(=O)O[C@@]3(C)C4=CC(=O)O[C@@H](c5ccoc5)[C@]4(C)CCC3[C@@]2(C)C=C[C@H]1O (stereo partly drawn)
inactive: locus YAL013W, strain DEP1, hits give low values 0.997 | locus YAL021C, strain ccr4, hits give low values 0.993 | locus YAL026C, strain drs2, hits give low values 0.98 | locus YAL030W, strain snc1, hits give low values 0.978 | locus YBL061C, strain skt5, hits give low values 0.986 | locus YBR009C, strain hhf1, hits give low values 0.991 | locus YBR021W, strain FUR4, hits give low values 1.01 | locus YBR023C, strain chs3, hits give low values 0.97 | locus YBR171W, strain sec66, hits give low values 0.966 | locus YBR229C, strain ROT2, hits give low values 1.01 | locus YBR231C, strain swc5, hits give low values 0.985 | locus YBR279W, strain paf1, hits give low values 0.985 | locus YCL011C, strain gbp2, hits give low values 0.967 | locus YCL016C, strain dcc1, hits give low values 1.01 | locus YCL029C, strain bik1, hits give low values 0.989 | locus YCL061C, strain MRC1, hits give low values 0.999 | locus YCL069W, strain vba3, hits give low values 0.971 | locus YCR088W, strain abp1, hits give low values 0.974 | locus YDL005C, strain med2, hits give low values 0.975 | locus YDL035C, strain GPR1, hits give low values 1.03 | locus YDL040C, strain nat1, hits give low values 0.974 | locus YDL074C, strain BRE1, hits give low values 1.01 | locus YDL101C, strain DUN1, hits give low values 0.999 | locus YDL134C, strain PPH21, hits give low values 1.01 | locus YDL185W, strain tfp1, hits give low values 0.999 | locus YDL192W, strain arf1, hits give low values 0.988 | locus YDR001C, strain nth1, hits give low values 0.99 | locus YDR069C, strain doa4, hits give low values 0.98 | locus YDR101C, strain arx1, hits give low values 1 | locus YDR137W, strain rgp1, hits give low values 1.01 | locus YDR159W, strain sac3, hits give low values 0.953 | locus YDR162C, strain NBP2, hits give low values 0.998 | locus YDR195W, strain ref2 0.961 | locus YDR297W, strain sur2, hits give low values 0.983 | locus YDR318W, strain mcm21, hits give low values 0.989 | locus YDR334W, strain swr1, hits give low values 0.981 | locus YDR335W, strain msn5, hits give low values 0.979 | locus YDR388W, hits give low values 0.99 | locus YDR392W, strain spt3, hits give low values 0.984 | locus YDR502C, strain sam2, hits give low values 0.998 | locus YEL003W, strain gim4, hits give low values 0.978 | locus YEL037C, strain rad23, hits give low values 0.984 | locus YEL061C, strain CIN8 (second series), hits give low values 0.972 | locus YER015W, strain faa2, hits give low values 0.975 | locus YER016W, strain bim1, hits give low values 0.988 | locus YER110C, hits give low values 0.983 | locus YER111C, strain swi4, hits give low values 0.975 | locus YER155C, strain BEM2 (second series), hits give low values 1 | locus YER155C, strain BEM2, hits give low values 1.01 | locus YER167W, strain BCK2, hits give low values 1.02 | locus YFR010W, strain ubp6, hits give low values 0.971 | locus YGL078C, strain dbp3, hits give low values 0.982 | locus YGL086W, strain mad1, hits give low values 0.988 | locus YGL167C, strain pmr1, hits give low values 0.989 | locus YGL173C, strain kem1, hits give low values 0.98 | locus YGL227W, strain vid30, hits give low values 0.98 | locus YGL240W, strain doc1, hits give low values 0.968 | locus YGL248W, strain PDE1, hits give low values 1 | locus YGL253W, strain hxk2, hits give low values 0.948 | locus YGR078C, strain PAC10, hits give low values 1 | locus YGR135W, strain pre9, hits give low values 0.969 | locus YGR252W, strain gcn5, hits give low values 0.97 | locus YHR013C, strain ard1, hits give low values 0.973 | locus YHR027C, strain rpn1, hits give low values 0.983 | locus YHR030C, strain SLT2, hits give low values 1.01 and 0.99 | locus YHR079C, strain IRE1 (second series), hits give low values 0.988 | locus YHR079C, strain IRE1, hits give low values 0.987 | locus YHR094C, strain hxt1, hits give low values 0.987 | locus YHR129C, strain ARP1, hits give low values 1.01 | locus YHR142W, strain chs7, hits give low values 0.964 | locus YHR200W, strain rpn10, hits give low values 0.989 | locus YIL066C, strain RNR3, hits give low values 1.02 | locus YIL073C, strain SPO22, hits give low values 0.988 | locus YIL125W, strain kgd1, hits give low values 0.991 | locus YIR030C, strain dcg1, hits give low values 0.975 | locus YJL092W, strain hpr5, hits give low values 0.971 | locus YJL095W, strain BCK1 (second series), hits give low values 0.982 | locus YJL095W, strain BCK1, hits give low values 0.986 and 0.978 | locus YJL115W, strain asf1, hits give low values 0.987 | locus YJL129C, strain trk1, hits give low values 0.956 | locus YJL134W, strain LCB3, hits give low values 1.01 | locus YJL154C, strain vps35, hits give low values 0.99 | locus YJL164C, strain tpk1, hits give low values 1.01 | locus YJL166W, strain qcr8, hits give low values 0.98 | locus YJL168C, strain set2, hits give low values 0.98 | locus YJL187C, strain SWE1 (second series), hits give low values 0.997 | locus YJL187C, strain SWE1, hits give low values 0.983 | locus YJR043C, strain POL32, hits give low values 1.03 | locus YJR066W, strain TOR1, hits give low values 0.946 | locus YKL009W, strain mrt4, hits give low values 0.985 | locus YKL068W, hits give low values 1 | locus YKL085W, strain MDH1 (second series), hits give low values 0.993 | locus YKL085W, strain MDH1, hits give low values 0.993 | locus YKL160W, strain elf1, hits give low values 1.02 | locus YKR001C, strain vps1, hits give low values 0.997 | locus YKR026C, strain gcn3, hits give low values 0.977 | locus YKR091W, strain srl3, hits give low values 0.983 | locus YLL001W, strain dnm1, hits give low values 1 | locus YLL026W, hits give low values 0.971 | locus YLL041C, strain sdh2, hits give low values 0.976 | locus YLR027C, strain aat2, hits give low values 0.968 | locus YLR039C, strain RIC1, hits give low values 0.952 | locus YLR058C, strain SHM2, hits give low values 1.01 | locus YLR102C, strain apc9, hits give low values 0.982 | locus YLR113W, strain HOG1, hits give low values 0.969 | locus YLR221C, strain rsa3, hits give low values 0.975 | locus YLR258W, strain gsy2, hits give low values 0.98 | locus YLR262C, strain YPT6 (second series), hits give low values 1.01 | locus YLR268W, strain sec22, hits give low values 1.01 | locus YLR320W, strain mms22, hits give low values 0.993 | locus YLR330W, strain CHS5, hits give low values 1.01 | locus YLR342W, strain FKS1, hits give low values 0.977 | locus YLR357W, strain rsc2, hits give low values 1 | locus YLR370C, strain arc18, hits give low values 0.958 | locus YLR371W, strain rom2, hits give low values 0.992 | locus YLR384C, strain iki3, hits give low values 0.986 | locus YLR418C, strain cdc73, hits give low values 0.955 | locus YML016C, strain PPZ1, hits give low values 1.01 | locus YML032C, strain rad52, hits give low values 1 | locus YML120C, strain ndi1, hits give low values 0.959 | locus YML124C, strain tub3, hits give low values 0.983 | locus YMR058W, strain fet3, hits give low values 0.986 | locus YMR078C, strain ctf18, hits give low values 0.985 | locus YMR125W, strain sto1, hits give low values 0.993 | locus YMR129W, hits give low values 0.992 | locus YMR205C, strain PFK2, hits give low values 1.04 | locus YMR223W, strain ubp8, hits give low values 0.971 | locus YMR231W, strain pep5, hits give low values 0.948 | locus YMR263W, strain SAP30, hits give low values 1.02 | locus YMR307W, strain GAS1, hits give low values 0.922 | locus YNL067W, strain RPL9B, hits give low values 0.999 | locus YNL071W, strain lat1, hits give low values 0.987 | locus YNL153C, strain GIM3, hits give low values 1 | locus YNL183C, strain NPR1, hits give low values 0.962 | locus YNL209W, strain ssb2, hits give low values 1.01 | locus YNL233W, strain BNI4, hits give low values 0.992 | locus YNL248C, strain rpa49, hits give low values 0.98 | locus YNL250W, strain rad50, hits give low values 0.984 | locus YNL271C, strain bni1, hits give low values 0.995 | locus YNL298W, strain CLA4, hits give low values 1 | locus YNL307C, strain MCK1, hits give low values 0.991 | locus YNL322C, strain KRE1 (second series), hits give low values 0.962 | locus YNR049C, strain mso1, hits give low values 0.981 | locus YNR052C, strain pop2, hits give low values 0.983 | locus YOL006C, strain TOP1, hits give low values 1.03 | locus YOL012C, strain htz1 0.912 | locus YOL147C, strain pex11, hits give low values 0.989 | locus YOR001W, strain rrp6, hits give low values 0.95 | locus YOR061W, strain CKA2, hits give low values 1.01 | locus YOR069W, strain VPS5, hits give low values 1 | locus YOR070C, strain gyp1, hits give low values 0.984 | locus YOR080W, strain dia2, hits give low values 0.963 | locus YOR083W, strain WHI5, hits give low values 1.02 | locus YOR106W, strain vam3, hits give low values 0.989 | locus YOR136W, strain idh2, hits give low values 0.998 | locus YOR144C, strain elg1, hits give low values 0.993 | locus YOR184W, strain ser1, hits give low values 1.02 | locus YOR231W, strain MKK1, hits give low values 0.998 | locus YOR265W, strain rbl2, hits give low values 0.966 | locus YOR270C, strain vph1, hits give low values 0.951 | locus YOR290C, strain snf2, hits give low values 0.974 | locus YOR316C, strain cot1, hits give low values 0.981 | locus YPL051W, strain arl3, hits give low values 0.987 | locus YPL078C, strain atp4, hits give low values 1.01 | locus YPL106C, strain sse1, hits give low values 1.02 | locus YPL240C, strain hsp82, hits give low values 0.967 | locus YPL241C, strain CIN2, hits give low values 1.01 | locus YPL256C, strain CLN2, hits give low values 0.967 | locus YPR119W, strain clb2, hits give low values 0.981 | locus YPR141C, strain kar3, hits give low values 0.987 | locus YPR163C, strain tif3, hits give low values 0.994 | locus YPR167C, strain met16, hits give low values 0.983 | strain wtn01, hits give low values 1.02
